# Residue numbers refer to the chain shown, from its start.
# Tests used:
# Experiment in all cases: PBM; 200 nM protein, PBS
# Conditions in all cases: dsDNA, one strand shown
# ALX3 [1] = molecular target: ALX3 (Homo sapiens, UniProt O95076 139-225, N203Q)
# ALX3 [2] = molecular target: ALX3 (Homo sapiens, UniProt O95076 139-225)
# ALX3 [3] = molecular target: ALX3 (Homo sapiens, UniProt O95076 139-225, N203S)
# ALX3 [4] = molecular target: ALX3 (Homo sapiens, UniProt O95076 139-225, L168Q)
# ALX3 [5] = molecular target: ALX3 (Homo sapiens, UniProt O95076 139-225, L168V)
# Chain of ALX3 (Homo sapiens, UniProt O95076 139-225, L168V) (O95076 139-225 L168V): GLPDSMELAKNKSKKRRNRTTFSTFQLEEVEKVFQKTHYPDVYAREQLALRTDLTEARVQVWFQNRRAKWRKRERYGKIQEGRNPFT
# HOXD13 [6] = molecular target: HOXD13 (Homo sapiens, UniProt P35453 263-343, T313R)
# Chain of HOXD13 (Homo sapiens, UniProt P35453 263-343, T313R) (P35453 263-343 T313R): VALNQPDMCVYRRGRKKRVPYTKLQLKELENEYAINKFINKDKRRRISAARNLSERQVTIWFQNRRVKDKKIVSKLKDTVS
# HOXA2 = HOXA2 (Homo sapiens, UniProt O43364 129-215, R185K)
# Chain of HOXA2 (O43364 129-215 R185K): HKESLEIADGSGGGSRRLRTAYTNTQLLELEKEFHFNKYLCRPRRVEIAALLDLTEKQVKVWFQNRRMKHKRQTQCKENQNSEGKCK
# HOXD13 [7] = molecular target: HOXD13 (Homo sapiens, UniProt P35453 263-343)
# Chain of HOXD13 (Homo sapiens, UniProt P35453 263-343) (P35453 263-343): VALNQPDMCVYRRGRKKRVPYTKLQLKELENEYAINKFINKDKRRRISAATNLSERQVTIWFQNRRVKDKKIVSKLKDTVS
# HOXD13 [8] = molecular target: HOXD13 (Homo sapiens, UniProt P35453 263-343, T313A)
# Chain of HOXD13 (Homo sapiens, UniProt P35453 263-343, T313A) (P35453 263-343 T313A): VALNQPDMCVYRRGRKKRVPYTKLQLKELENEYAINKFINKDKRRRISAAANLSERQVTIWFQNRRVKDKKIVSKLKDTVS
# NKX2-6 [9] = molecular target: T1, NKX2-6 (Homo sapiens, UniProt A6NCS4 118-204)
# T1 sequence: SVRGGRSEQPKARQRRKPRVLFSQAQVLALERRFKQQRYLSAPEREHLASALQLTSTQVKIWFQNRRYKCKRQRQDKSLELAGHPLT
# NKX2-6 [10] = molecular target: T2, NKX2-6 (Homo sapiens, UniProt A6NCS4 118-204, F151L)
# T2 sequence: T1 sequence with F34L
# Chain of ALX3 (Homo sapiens, UniProt O95076 139-225, N203Q) (O95076 139-225 N203Q): as the sequence (O95076 139-225 L168V) above, with V30L, N65Q counted along it
# Chain of ALX3 (Homo sapiens, UniProt O95076 139-225) (O95076 139-225): as the sequence (O95076 139-225 L168V) above, with V30L counted along it
# Chain of ALX3 (Homo sapiens, UniProt O95076 139-225, N203S) (O95076 139-225 N203S): as the sequence (O95076 139-225 L168V) above, with V30L, N65S counted along it
# Chain of ALX3 (Homo sapiens, UniProt O95076 139-225, L168Q) (O95076 139-225 L168Q): as the sequence (O95076 139-225 L168V) above, with V30Q counted along it
sequence,measurement,setting,value
ATTTGACC,binding signal,ALX3 [1],"8.13 upbm affinity estimate (log intensity, higher = more binding, comparable within an allelic series)"
same,binding signal,ALX3 [2],"9.49 upbm affinity estimate (log intensity, higher = more binding, comparable within an allelic series)"
same,binding signal,ALX3 [3],"8.24 upbm affinity estimate (log intensity, higher = more binding, comparable within an allelic series)"
GAATATCA,binding signal,ALX3 [1],"8.19 upbm affinity estimate (log intensity, higher = more binding, comparable within an allelic series)"
same,binding signal,ALX3 [2],"8.71 upbm affinity estimate (log intensity, higher = more binding, comparable within an allelic series)"
same,binding signal,ALX3 [3],"8.23 upbm affinity estimate (log intensity, higher = more binding, comparable within an allelic series)"
CCCCCCAA,binding signal,ALX3 [1],"7.79 upbm affinity estimate (log intensity, higher = more binding, comparable within an allelic series)"
same,binding signal,ALX3 [2],"7.79 upbm affinity estimate (log intensity, higher = more binding, comparable within an allelic series)"
same,binding signal,ALX3 [4],"7.64 upbm affinity estimate (log intensity, higher = more binding, comparable within an allelic series)"
same,binding signal,ALX3 [5],"7.7 upbm affinity estimate (log intensity, higher = more binding, comparable within an allelic series)"
same,binding signal,ALX3 [3],"7.81 upbm affinity estimate (log intensity, higher = more binding, comparable within an allelic series)"
AGTTACAG,binding signal,ALX3 [1],"8.16 upbm affinity estimate (log intensity, higher = more binding, comparable within an allelic series)"
same,binding signal,ALX3 [2],"8.82 upbm affinity estimate (log intensity, higher = more binding, comparable within an allelic series)"
same,binding signal,ALX3 [3],"8.25 upbm affinity estimate (log intensity, higher = more binding, comparable within an allelic series)"
TTAACTAA,binding signal,ALX3 [1],"8.53 upbm affinity estimate (log intensity, higher = more binding, comparable within an allelic series)"
same,binding signal,ALX3 [3],"8.65 upbm affinity estimate (log intensity, higher = more binding, comparable within an allelic series)"
TATTATAA,binding signal,ALX3 [1],"8.66 upbm affinity estimate (log intensity, higher = more binding, comparable within an allelic series)"
same,binding signal,ALX3 [3],"8.67 upbm affinity estimate (log intensity, higher = more binding, comparable within an allelic series)"
TCTATTAA,binding signal,HOXD13 [6],"10.7 upbm affinity estimate (log intensity, higher = more binding, comparable within an allelic series)"
AATCATTC,binding signal,ALX3 [1],"8.14 upbm affinity estimate (log intensity, higher = more binding, comparable within an allelic series)"
same,binding signal,ALX3 [2],"10 upbm affinity estimate (log intensity, higher = more binding, comparable within an allelic series)"
same,binding signal,ALX3 [3],"8.17 upbm affinity estimate (log intensity, higher = more binding, comparable within an allelic series)"
CTCGTTAA,binding signal,HOXD13 [6],"10.7 upbm affinity estimate (log intensity, higher = more binding, comparable within an allelic series)"
same,binding signal,HOXA2,"13.1 upbm affinity estimate (log intensity, higher = more binding, comparable within an allelic series)"
same,binding signal,HOXD13 [7],"12.1 upbm affinity estimate (log intensity, higher = more binding, comparable within an allelic series)"
same,binding signal,HOXD13 [8],"12 upbm affinity estimate (log intensity, higher = more binding, comparable within an allelic series)"
CCCGGCCA,binding signal,HOXD13 [6],"9.5 upbm affinity estimate (log intensity, higher = more binding, comparable within an allelic series)"
same,binding signal,NKX2-6 [9],"9.65 upbm affinity estimate (log intensity, higher = more binding, comparable within an allelic series)"
same,binding signal,HOXD13 [7],"9.64 upbm affinity estimate (log intensity, higher = more binding, comparable within an allelic series)"
same,binding signal,HOXD13 [8],"9.63 upbm affinity estimate (log intensity, higher = more binding, comparable within an allelic series)"
same,binding signal,NKX2-6 [10],"9.26 upbm affinity estimate (log intensity, higher = more binding, comparable within an allelic series)"
CATCTTAA,binding signal,HOXD13 [6],"10.1 upbm affinity estimate (log intensity, higher = more binding, comparable within an allelic series)"
same,binding signal,HOXD13 [7],"10.5 upbm affinity estimate (log intensity, higher = more binding, comparable within an allelic series)"
CTTATTGC,binding signal,HOXD13 [6],"10.1 upbm affinity estimate (log intensity, higher = more binding, comparable within an allelic series)"
same,binding signal,HOXD13 [7],"10.7 upbm affinity estimate (log intensity, higher = more binding, comparable within an allelic series)"
CTTTTATA,binding signal,HOXD13 [6],"10.7 upbm affinity estimate (log intensity, higher = more binding, comparable within an allelic series)"
CATTTGCC,binding signal,ALX3 [1],"7.93 upbm affinity estimate (log intensity, higher = more binding, comparable within an allelic series)"
same,binding signal,ALX3 [2],"8.86 upbm affinity estimate (log intensity, higher = more binding, comparable within an allelic series)"
same,binding signal,ALX3 [3],"7.93 upbm affinity estimate (log intensity, higher = more binding, comparable within an allelic series)"
TATAAACA,binding signal,HOXD13 [6],"10.7 upbm affinity estimate (log intensity, higher = more binding, comparable within an allelic series)"
AACTTCAT,binding signal,HOXD13 [6],"10.1 upbm affinity estimate (log intensity, higher = more binding, comparable within an allelic series)"
same,binding signal,HOXD13 [7],"10.6 upbm affinity estimate (log intensity, higher = more binding, comparable within an allelic series)"
ATATTTAA,binding signal,ALX3 [1],"8.67 upbm affinity estimate (log intensity, higher = more binding, comparable within an allelic series)"
same,binding signal,ALX3 [3],"8.84 upbm affinity estimate (log intensity, higher = more binding, comparable within an allelic series)"
CTCATCAA,binding signal,ALX3 [1],"8.12 upbm affinity estimate (log intensity, higher = more binding, comparable within an allelic series)"
same,binding signal,ALX3 [2],"9.41 upbm affinity estimate (log intensity, higher = more binding, comparable within an allelic series)"
same,binding signal,ALX3 [3],"8.16 upbm affinity estimate (log intensity, higher = more binding, comparable within an allelic series)"
GCATTAGA,binding signal,ALX3 [1],"8.11 upbm affinity estimate (log intensity, higher = more binding, comparable within an allelic series)"
same,binding signal,ALX3 [2],"9.95 upbm affinity estimate (log intensity, higher = more binding, comparable within an allelic series)"
same,binding signal,ALX3 [3],"8.12 upbm affinity estimate (log intensity, higher = more binding, comparable within an allelic series)"
CATTTATA,binding signal,HOXD13 [6],"10.7 upbm affinity estimate (log intensity, higher = more binding, comparable within an allelic series)"
ATATTCAA,binding signal,ALX3 [1],"8.33 upbm affinity estimate (log intensity, higher = more binding, comparable within an allelic series)"
same,binding signal,ALX3 [2],"9.13 upbm affinity estimate (log intensity, higher = more binding, comparable within an allelic series)"
same,binding signal,ALX3 [5],"8.63 upbm affinity estimate (log intensity, higher = more binding, comparable within an allelic series)"
CACCGCCG,binding signal,ALX3 [1],"7.75 upbm affinity estimate (log intensity, higher = more binding, comparable within an allelic series)"
same,binding signal,ALX3 [2],"7.68 upbm affinity estimate (log intensity, higher = more binding, comparable within an allelic series)"
same,binding signal,ALX3 [4],"7.66 upbm affinity estimate (log intensity, higher = more binding, comparable within an allelic series)"
same,binding signal,ALX3 [5],"7.7 upbm affinity estimate (log intensity, higher = more binding, comparable within an allelic series)"
same,binding signal,ALX3 [3],"7.75 upbm affinity estimate (log intensity, higher = more binding, comparable within an allelic series)"
TTATAGAA,binding signal,ALX3 [1],"8.31 upbm affinity estimate (log intensity, higher = more binding, comparable within an allelic series)"
same,binding signal,ALX3 [2],"9.6 upbm affinity estimate (log intensity, higher = more binding, comparable within an allelic series)"
same,binding signal,ALX3 [3],"8.38 upbm affinity estimate (log intensity, higher = more binding, comparable within an allelic series)"
GCCTCCAC,binding signal,HOXD13 [6],"9.56 upbm affinity estimate (log intensity, higher = more binding, comparable within an allelic series)"
same,binding signal,NKX2-6 [9],"9.6 upbm affinity estimate (log intensity, higher = more binding, comparable within an allelic series)"
same,binding signal,HOXD13 [7],"9.59 upbm affinity estimate (log intensity, higher = more binding, comparable within an allelic series)"
same,binding signal,HOXD13 [8],"9.61 upbm affinity estimate (log intensity, higher = more binding, comparable within an allelic series)"
same,binding signal,NKX2-6 [10],"9.3 upbm affinity estimate (log intensity, higher = more binding, comparable within an allelic series)"
CCTACCCC,binding signal,HOXD13 [6],"9.51 upbm affinity estimate (log intensity, higher = more binding, comparable within an allelic series)"
same,binding signal,HOXD13 [7],"9.51 upbm affinity estimate (log intensity, higher = more binding, comparable within an allelic series)"
same,binding signal,HOXD13 [8],"9.59 upbm affinity estimate (log intensity, higher = more binding, comparable within an allelic series)"
CTATAAAG,binding signal,HOXD13 [6],"10.8 upbm affinity estimate (log intensity, higher = more binding, comparable within an allelic series)"
same,binding signal,HOXD13 [7],"11.9 upbm affinity estimate (log intensity, higher = more binding, comparable within an allelic series)"
same,binding signal,HOXD13 [8],"11.6 upbm affinity estimate (log intensity, higher = more binding, comparable within an allelic series)"
GAGCCCAC,binding signal,HOXD13 [6],"9.49 upbm affinity estimate (log intensity, higher = more binding, comparable within an allelic series)"
same,binding signal,HOXD13 [7],"9.6 upbm affinity estimate (log intensity, higher = more binding, comparable within an allelic series)"
same,binding signal,HOXD13 [8],"9.72 upbm affinity estimate (log intensity, higher = more binding, comparable within an allelic series)"
CGAAGGCG,binding signal,HOXD13 [6],"9.52 upbm affinity estimate (log intensity, higher = more binding, comparable within an allelic series)"
same,binding signal,HOXD13 [7],"9.45 upbm affinity estimate (log intensity, higher = more binding, comparable within an allelic series)"
same,binding signal,HOXD13 [8],"9.53 upbm affinity estimate (log intensity, higher = more binding, comparable within an allelic series)"
CCCCTCGC,binding signal,HOXD13 [6],"9.62 upbm affinity estimate (log intensity, higher = more binding, comparable within an allelic series)"
same,binding signal,HOXD13 [7],"9.63 upbm affinity estimate (log intensity, higher = more binding, comparable within an allelic series)"
same,binding signal,HOXD13 [8],"9.67 upbm affinity estimate (log intensity, higher = more binding, comparable within an allelic series)"

# — publication PMC11006913
